Measured values from the supplement of paper PMC6555819.

Assays:
Experiment in all cases: PBM binding z-score (relative to random genomic background probes); higher = stronger binding; sequences stand for … in GC…GCGATTGACAGCGTAGAATGAAGG
[1] = tested on: RARb homodimer (NR concentration 270 nM)
Method in brief: (§1)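 Random background probes are the reference for binding z-scores. These scores derive from regression-normalized fluorescence on custom Agilent 4×180K protein-binding microarrays incubated 1 h with ligand-free nuclear receptor dimers. Binding was detected with antibodies against each partner (one per run).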

[2] = tested on: RARg:RXRa (NR concentration 270 nM, RXRa partner concentration 90 nM)
Method in brief: as §1

[3] = tested on: RARg homodimer (NR concentration 270 nM)
Method in brief: as §1

[4] = tested on: RXRa DBDmut IVT, anti-RXR (DBD mutation: RXRa K156A/R161A, NR concentration 90 nM)
Method in brief: as §1

[5] = tested on: RXRa homodimer (NR concentration 180 nM)
Method in brief: as §1

[6] = tested on: THRa:RXRa (NR concentration 90 nM, RXRa partner concentration 90 nM)
Method in brief: as §1

[7] = tested on: THRa homodimer (NR concentration 90 nM)
Method in brief: as §1

[8] = tested on: VDR:RXRa (NR concentration 270 nM, RXRa partner concentration 90 nM)
Method in brief: as §1

[9] = tested on: VDR homodimer (NR concentration 270 nM)
Method in brief: as §1

| Sequence | PBM binding z-score [1] | PBM binding z-score [2] | PBM binding z-score [3] | PBM binding z-score [4] | PBM binding z-score [5] | PBM binding z-score [6] | PBM binding z-score [7] | PBM binding z-score [8] | PBM binding z-score [9] |
| --- | --- | --- | --- | --- | --- | --- | --- | --- | --- |
| CGTCCAAGGTCAAAGGTCCGTGAAGAGATGACGG | 3.99 | 6.31 | 6.35 | 3.54 | 6.84 | 3.99 | 2.24 | 4.62 | 2.87 |
| CCTGCTAGGTAAATGGTCAGCTAAAGCAGCTCGC | -0.0242 | -0.351 | -0.323 | -0.0563 | -0.478 | -0.113 | -0.416 | -0.541 | -0.618 |
| CAAACTATGTCACCGGAAGGTCAAAGTCCGCATG | 4.63 | 5.37 | 4.06 | 1.32 | 4.15 | 3.11 | 1.99 | 3.84 | 2.33 |
| TAGCCTAGGTCATTGGGCCAGTGTAGTACGCATC | 3 | 3.57 | 4.14 | 1.61 | 2.7 | 2.94 | 0.8 | 2.12 | 1.07 |
| GCATATAGGTAATACAAGGTTAAAGTCCGATTGT | 1.42 | 0.95 | 0.775 | 0.599 | 1.39 | 4.03 | 0.575 | 1.6 | 0.898 |
| CCTTACGGGTCACTCCAAGTTATAGCATCGGAGT | 2.81 | 4.31 | 4.69 | 1.81 | 4.11 | 2.51 | 0.165 | 2.82 | 1.05 |
| CCTACTGGGCCATCAGTTCATTGATATCAACGTT | 0.932 | 0.31 | 0.439 | 0.88 | -0.0335 | 0.411 | 0.333 | 1.13 | 3.3 |
| ATCGAAAGGTCGAAGGTGAGTAGACCCACCCGAA | 2.17 | 4.35 | 4.04 | 1 | 5.53 | 1.87 | -0.399 | 2.43 | -0.0656 |
| CCTATTGGGCCAAGGTCATTGATCAGTCAAAGCA | 3.15 | 3.81 | 3.22 | 1.62 | 3.07 | 3.6 | 2.3 | 3.29 | 3.13 |
| CCTACTGGGCCAAGGTGATTGATCAGTCAAAGCA | -0.085 | -0.199 | -0.0733 | -1.43 | -0.57 | 0.355 | -0.015 | -0.746 | -0.782 |
| GCGACTGGGGCATCAGCAGGTTACAATAACTTAA | 0.719 | 0.817 | 0.522 | -0.00722 | 0.334 | 0.895 | 0.0253 | -0.29 | -0.0954 |
| AGTCGAAGTTCATCTAGGTAACGTAAGATATGCT | 2.11 | 2.84 | 3.19 | 3.88 | 1.91 | 2.31 | -0.00664 | 3.51 | 3.81 |
| ACTAGCAGGCCAAGTTTGTGTCACTCAAACAAAG | 0.267 | 0.00878 | 0.0859 | -0.193 | -0.545 | -0.0341 | -0.316 | -0.313 | 0.051 |
| TATACAGGGTGAAAGGCCAGAGTACGAATGTCGA | 1.29 | 1.67 | 1.69 | -0.111 | 2.07 | 1.18 | -0.0839 | 0.682 | 0.653 |
| ATCTCTAGGTAAAGCTCAGTGAAAGATCGATAGA | -0.225 | 0.103 | 0.259 | -0.165 | -0.128 | 0.19 | -0.0384 | -0.295 | -0.271 |
| GCAGACAGGTGAAACGCAGGTAACCCAGGGTGGC | 0.0682 | 1.01 | 0.468 | -1.51 | 0.96 | 1.52 | -0.636 | -0.517 | -1.22 |
| ACTTACGGGTCAACGAGGATATAGCACGCGTATA | 2.74 | 5.35 | 4.72 | 2.12 | 5.48 | 3.55 | 0.687 | 6.51 | 2.15 |
| TCATATAGGTAAATGCTGGGTGAAAGTCCGATCT | 0.617 | 0.24 | 0.16 | 1.48 | 0.693 | 0.785 | 0.692 | 0.641 | 0.384 |
| ATCGAAAGGTCGATGAGGTGAGTATACACCGTTT | 2.52 | 3.5 | 3.32 | 0.841 | 3.56 | 3.75 | 0.943 | 5.2 | 1.17 |
| TAGCCTAGGTCATGCGGGCCAGTGTAGTGTCGGC | 3.06 | 3.69 | 4.29 | 0.446 | 2.6 | 2.99 | 0.878 | 2.74 | 0.567 |
| AGAACGAGGGCAATGATTTGATAGCACGGGTGGC | 0.954 | 0.982 | 1.4 | 1.64 | 0.834 | 0.95 | 0.00137 | 0.334 | 0.721 |
| ATATGTAGGTTATCGGGCCATTCAGTTTGCGCAT | 1.07 | 0.874 | 0.93 | 0.832 | 0.911 | 1.24 | 0.971 | 1.14 | 1.34 |
| ACAGACAGGTGAGGGAAGGTAACTCAGCTGGACG | 0.595 | 0.445 | 0.526 | -0.769 | 0.426 | 2.31 | -0.12 | -0.405 | -0.764 |
| CCTACTGGGCCTAAAAGGTCATTGATGCCGATAA | 4.24 | 4.67 | 3.93 | 0.753 | 4.91 | 3.08 | 0.544 | 4.38 | 2.73 |
| TCTAGTTGGTCACGGCGGTCACACACGACGGGTA | 2.92 | 2.1 | 2.76 | 0.889 | 1.34 | 0.79 | 0.372 | 1.82 | 0.652 |
| CCTACTGGGCCATTCTGAGGTCATTGATCATATG | 3.32 | 3.38 | 1.96 | 1.23 | 2.4 | 4.22 | 4.5 | 3.7 | 3.8 |

| Sequence | PBM binding z-score [1] | PBM binding z-score [2] | PBM binding z-score [3] | PBM binding z-score [4] | PBM binding z-score [5] | PBM binding z-score [6] | PBM binding z-score [7] | PBM binding z-score [8] | PBM binding z-score [9] |
| --- | --- | --- | --- | --- | --- | --- | --- | --- | --- |
| TCTGGTAGATCAATAGAGGTTAAGAAAGTGCGCT | 1.43 | 0.787 | 0.391 | 0.698 | 1.48 | 2.22 | -0.138 | 1.87 | 0.435 |
| CGAACTAGGTCATTGACATGACAGTGAATAGTAA | 2.55 | 3.68 | 4.2 | 2.17 | 2.84 | 2.68 | 0.792 | 2.16 | 1.36 |
| AGTCAAAGTTCACTAGGTAACGTTAGATTCAGCT | 3.56 | 4.93 | 5.57 | 4.15 | 4 | 2.05 | 0.157 | 4.07 | 3.87 |
| AATACAGGGTCTCTAGGCCAGAGTAGGTACGAAT | 0.256 | 0.0798 | 0.292 | -0.254 | -0.15 | 0.0248 | -0.0749 | -0.299 | 0.143 |
| AGAATGAGGTTATACGTAGATCAGGTAAGAAAGT | 1.16 | 1.68 | 1.19 | 1.81 | 2.31 | 2.39 | 1.01 | 1.58 | 0.844 |
| GGAACGAGGGCATTGGAGTTGATAGCATGGCGAT | 1.04 | 1.13 | 1.42 | 2.75 | 0.72 | 1.9 | -0.24 | 2.6 | 2.58 |
| ACAGACAGGTGATGAAGGTAACTCAAGCTATCAT | 0.13 | 0.288 | 0.537 | -0.0436 | 0.166 | 0.289 | -0.0849 | 0.0355 | -0.318 |
| AGAATGAGGTTATGATCAGGGAAACAGAATACAT | 0.715 | 1.74 | 1.11 | 1.02 | 2.16 | 2.44 | 0.714 | 1.11 | 0.317 |
| ACTCGGAGGACAACGGTCAGAGCTACGCCAGTGA | 1.51 | 1.06 | 2.14 | 0.0365 | -0.0292 | 0.773 | -0.132 | -0.667 | -0.272 |
| ACAGACAGGTGATGAAGGTACCTCAGGCTATCAT | -0.181 | 0.158 | 0.411 | -0.579 | 0.4 | 0.509 | -0.21 | -0.291 | -0.451 |
| ACTAGCAGGCCAAGTTTGGGTCTCTCAAACAAAG | 0.00651 | -0.231 | -0.0296 | -0.0597 | -0.754 | -0.042 | -0.533 | -0.766 | -0.181 |
| CCTCGGAGGACAGAAGGACAGAGCTGTCCGCTTT | 0.278 | -0.0569 | 0.674 | -0.277 | -0.555 | 0.672 | -0.622 | -0.413 | -0.357 |
| CCTAGTTGGTCAAGGTCAAACACGCTATAGGTAC | 4.29 | 4.69 | 4.37 | 2.71 | 4.76 | 4.07 | 3.39 | 4.47 | 4.52 |
| ATCTCCAGGTAAGACTCAGTTCAGTGAAGAACGC | 0.752 | 0.584 | 0.474 | 0.412 | 0.366 | 1.1 | 1.32 | 1.05 | 1.27 |
| AGTCAAAGTTCAGGACGAGGTATCGTAAAGCACG | 2.81 | 4.03 | 4.67 | 2.93 | 2.81 | 2.54 | 0.691 | 2.29 | 2.06 |
| CGTCAATGTTCAACTAAGGTAACGTAAAGCACGC | 0.643 | 0.459 | 0.531 | 0.651 | 0.456 | 3.46 | 2.04 | 0.565 | 0.309 |
| CAAACTAGGTCTCCGGAAGGTCAAAGTCCGCATG | 4.17 | 4.36 | 3.46 | 0.358 | 3.68 | 2.88 | 1.4 | 3.06 | 1.84 |
| AATACAGGGTCAGCGTAGGCCAGAGTACGCACAG | 3.36 | 4.93 | 4.67 | 1.69 | 4.84 | 3.98 | 0.9 | 3.44 | 1.65 |
| TCTTGTAGATCAACAGGTTAAGAAAGCTGGCCAA | 0.358 | 0.2 | -0.172 | 0.696 | 0.726 | 0.203 | -0.285 | 0.855 | -0.285 |
| CCTACTGGACCACGAAAGGTCATTGATTCAGTGA | 4.5 | 4.44 | 3.94 | 1.31 | 5.46 | 3.36 | 1.6 | 4.17 | 2.68 |
| TCGAGTAGGCTAGTCGGGGCATTCAGCCAACATA | -0.562 | -0.554 | -0.738 | -0.313 | -0.347 | -0.266 | -0.771 | -0.402 | -0.582 |
| ATCTCTAGGTAAAGATAGCTCAGTGAATGCAAAT | -0.409 | 0.141 | 0.459 | -0.409 | -0.19 | -0.00233 | -0.226 | -0.433 | -0.379 |
| CAAACTACGTCAAGAGGTCAAAGTCCGCTTCCCG | 4.32 | 5.45 | 4.73 | 2.5 | 6.72 | 3.72 | 1.78 | 5.03 | 4.48 |
| ATACCAAGGTGATCGTGCGGTCGTTGATACTAAC | 0.887 | 0.886 | 0.233 | -0.0167 | 0.159 | 1.23 | 0.424 | 0.18 | 0.302 |
| ATCGAAAGGTCGAGGTGACTATAGAGAAAGGGAA | 2.73 | 4.4 | 4.53 | 1.37 | 4.45 | 2.9 | 0.607 | 2.55 | 0.269 |
